Screening results (PubChem)
Shown are actives, neighbours in structure and some others; about 13% of the full set was active somewhere.
Pf growth 48h: Primary qHTS for delayed death inhibitors of the malarial parasite plastid, 48 hour incubation; P. falciparum luciferase growth in erythrocytes, 48 h; Potency, µM (titrated, usually from 28.7 µM), without a hit: top-dose activity change, negative = inhibition, hits mostly inhibitors; hit rate 5.9% among 310,000; further: potency means the concentration at half of the fitted maximal effect
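Firefly luciferase activity from engineered P. falciparum reports growth; inhibitors lower the luminescent signal. Cultures contained 2% hematocrit erythrocytes at 0.1% final parasitemia.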
HCV inh: qHTS Assay for Inhibitors of Hepatitis C Virus (HCV); Potency, µM (series often up to 41.8 µM), for inactives: at the top dose activity change, negative = inhibition, actives largely listed as inhibitors; Huh7.5.1 HCVcc-Cre infection, luciferase reporter, 44 h; hit rate 3.4% among 340,000; further: potency means the concentration at half of the fitted maximal effect
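Antiviral activity was scored by luciferase reporter output from cells infected with HCVcc-Cre (~0.5 moi) in presence of compound, 44 h infection period, cells seeded 1,000/well 4 h prior.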
HCMV inh: qHTS Assay for inhibitors of the human cytomegalovirus (HCMV); AID 1259415, 2018; activity change, negative = inhibition, % at 57.5 µM; HFF cells, HCMV-luciferase reporter, 72 h; hits give low values; hit rate 4.5% among 410,000; in the data active means activity change below about -60%; inconclusive means no clear call, values can overlap the other calls; inactive means above about -39%
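Two-dose cell screen: HFF monolayers treated with compounds and infected with luciferase-expressing HCMV at 1 PFU/cell, 72 h at 37C, then lysed for luciferase measurement.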
Pf growth 96h: Primary qHTS for delayed death inhibitors of the malarial parasite plastid, 96 hour incubation; P. falciparum luciferase reporter growth, 96 h; Potency, µM (titrated, usually from 28.7 µM), without a hit: top-dose activity change, negative = inhibition, most hits filed as inhibitors; hit rate 6.9% among 320,000; further: potency means the concentration at half of the fitted maximal effect
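96 h incubation, 37 C, 5% CO2, of luciferase-reporter P. falciparum-infected RBCs (2% hematocrit, 0.05% parasitemia final) with test compounds; endpoint luminescence.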
Active calls of the source: *; ? = inconclusive; nt = no result shown; [ ] = remark or other dose. Unless noted, the call rests on the fitted dose curve; in most records, active means well fitted inhibition curve with a large enough effect; inconclusive means small, poorly fitted or top-dose-only effect, or another doubt; inactive means no such curve, though single readings can be large or run the other way. On the % scale 0 is the no-effect control and ±100 the full control effect.

SMILES	Pf growth 48h	HCV inh	HCMV inh	Pf growth 96h
COc1ccc(CN2C(=O)C(n3c(C)ccc3C)c3cc(OC)ccc32)cc1 (configuration not stated)	nt	nt	-15	nt
COc1cc(Br)cc(/C=N/NC(=O)Cc2ccc(C(F)(F)F)cc2[N+](=O)[O-])c1O	?	?	-102*	?
COc1ccc(C(CNC(=O)C(C)Oc2ccc(Br)cc2)N2CCCC2)cc1 (configuration not stated)	12µM*	?	-17	?
CCOC(=O)[C@H]1[C@H]2COc3ccc(OC)cc3[C@@H]2N2C(=O)CN(Cc3ccco3)C(=O)[C@@]12C	?	5%	-33	?
CCOC(=O)N1CCN(C(=O)C2c3cc(OC)c(OC)cc3C(=O)N3CCc4ccccc4C23)CC1 (configuration not stated)	4%	2%	-4	-24%
CCOc1cc(CNc2ccc3c(c2)OCCO3)cc(Br)c1OCC	1.9µM*	2µM*	-86*	2.1µM*
COC(=O)[C@@H]1[C@@H](C)N(Cc2ccccc2)C(=O)N[C@H]1c1cccc(C(F)(F)F)c1	17%	2.8µM*	-20	47%
Cc1ccc(-n2ncc(C(=O)NCCCN3CCCCC3)c2C2CCN(C(=O)OC(C)(C)C)CC2)c(C)c1	nt	nt	-14	nt
COc1ccc(NC(=O)C2CCC(N3C(=O)C4CCCCC4C3=O)CC2)cc1 (configuration not stated)	-10%	-5%	7	22%
COc1ccc(OCC2NCCc3cc(OC)c(OC)cc32)cc1 (configuration not stated)	21%	?	-31	36%
COc1cccc(C(C(=O)NC2CCCC2)N(Cc2ccco2)C(=O)c2ccco2)c1OC (configuration not stated)	?	-16%	-19	100%
O=C(/C=C/c1ccccc1)NC(=S)Nc1ccc(CN2CCOCC2)cc1	-6%	-18%	-76*	-24%
CCOC(=O)c1[nH]c(C)c(C(=O)NCc2ccco2)c1C	17%	3%	-11	3%
CCCCn1c(SCC(=O)/C(C#N)=C(\C)N)nc2ccccc2c1=O	?	?	-73*	-22%
C[C@H]1[C@@H](NC(=O)Nc2cc(Cl)cc(Cl)c2)CC[C@@]23CCCN2C(=O)CCC[C@@H]13	nt	nt	4	nt
CCOc1cc(C(=O)Nc2ccc(S(=O)(=O)Nc3cc(OC)nc(OC)n3)cc2)cc(OCC)c1OCC	nt	nt	20	nt
N#Cc1c(N)nc2c(c1-c1ccco1)CCCCC2	nt	-6%	-9	nt
CCCCN(C)CCNC(=O)c1c2c(nc3ccccc13)C(=O)N(C1CCCCC1)C2	nt	nt	31	nt
COc1cccc(C(=O)Nc2nnc(Cc3ccc(OC)c(OC)c3)s2)c1	12µM*	9%	13	0%
CCOc1ccccc1NC(=O)CN1C(=O)COc2ccc(S(=O)(=O)Nc3ccccc3)cc21	nt	nt	11	nt
CCc1ccccc1NC(=O)c1cc(S(=O)(=O)N(C)C)ccc1N1CCCC1	?	0%	-8	?
O=C(c1ccc(Cl)c(S(=O)(=O)N2CCCCC2)c1)N1CCN(Cc2ccccc2)CC1	18%	?	-61*	?
Cc1cc(NC(=O)c2cc(-c3ccc(Cl)c(Cl)c3)on2)n(-c2ccccc2)n1	nt	nt	6	nt
Cc1ccc(-c2nnc(NCc3nc4ccccc4[nH]3)c3ccccc23)cc1S(=O)(=O)N1CCCCC1	?	?	-37	13µM*
O=C(Nc1ccc(Cl)cc1C(=O)NCc1cccnc1)c1ccc(Cl)cc1Cl	8.3µM*	?	?	3.3µM*
SMILES	Pf growth 48h	HCV inh	HCMV inh	Pf growth 96h
CN1CCN(C(=O)/C(=C\c2cccs2)NC(=O)c2ccccc2)CC1	26%	15%	-8	60%
COC(=O)c1ccccc1NC(=O)c1ncoc1-c1ccco1	nt	nt	-27	nt
O=S(=O)(c1ccc(-c2csc(Nc3ccc(Br)cc3)n2)cc1)N1CCCC1	?	?	-73*	?
Cc1cccc(NC(=O)c2c(NC(=O)C(F)(F)F)sc3c2CCCCC3)c1	nt	nt	-100*	nt
CCOC(=O)c1ccc(NC(=O)CSc2nnc(CNc3ccc(OC)cc3)n2C)cc1	6.6µM*	3%	28	2%[5.75 µM]
COC(=O)C(C)Sc1ncnc2c1c(-c1ccccc1)cn2-c1ccc(F)cc1 (configuration not stated)	nt	nt	-22	nt
COc1ccc(N2CCN(C(=O)c3ccccc3Br)CC2)c([N+](=O)[O-])c1	16%[5.75 µM]	-9%	-34	12µM*
CC(C)COP(=O)(c1ccc(N(C)C)cc1)C(O)c1ccc(Br)cc1 (configuration not stated)	?	-19%	?	10µM*
CCOc1ccc(NC(=O)N2CCN(Cc3cc(=O)n4nc(-c5ccc(OC)cc5)sc4n3)CC2)cc1	nt	nt	5	nt
O=[N+]([O-])c1ccc(C2CCCC/C2=N/OCc2ccc(F)cc2)c([N+](=O)[O-])c1 (configuration not stated)	12µM*	?	-14	?
COc1ccc(C(=O)Nc2nnc(Cc3ccc(OC)c(OC)c3)s2)c(OC)c1	2.3µM*	11µM*	26	151%
COc1cccc(C(O)c2nc(-c3ccc(Cl)cc3)cs2)c1 (configuration not stated)	nt	nt	-37	nt
COc1ccc(C(=O)Nc2cc(-c3nc4ncccc4o3)ccc2C)cc1Br	nt	nt	-5	nt
Cc1n[nH]c(C)c1N1C(=O)c2cccc3cc(Br)cc(c23)C1=O	9%	4.5µM*	39	?
Cc1cc(Nc2cccc(Cl)c2)nc2ccc(NC(=O)COc3ccc(Cl)cc3)cc12	nt	nt	-106*	nt
Oc1cccc2ccc(Nc3ccccn3)nc12	0.37µM*	1.1µM*	-103*	nt
O=C(Nc1ccc2c(c1)CCCN2C(=O)c1ccccc1)c1ccccc1	?	?	-19	?
O=S(=O)(c1cccs1)N1CN(C2CCCC2)c2nc3ccccc3nc21	?	-19%	8	?
Cc1nc2ccccn2c1C(=O)NC1CCCc2ccccc21 (configuration not stated)	9.3µM*	7.1µM*	-72*	?
COc1ccc(NCc2nnc(SCC(=O)Nc3ccc(OC)cc3)n2C)cc1	-11%	3%	-3	2%
COCCN1Cc2cccc(C(=O)Nc3ccc(-c4nc5ccccc5[nH]4)cc3)c2C1=O	?	-1%	-19	?
CCOC(=O)c1cc2c(=O)n3ccccc3nc2n(Cc2ccco2)c1=NC(=O)c1cc(C)cc(C)c1	nt	nt	-77*	nt
Cc1ccc(/C=C/c2onc(C)c2S(=O)(=O)N2CCC(C(=O)NCc3ccc(N(C)C)cc3)CC2)cc1	nt	nt	-31	nt
CN(c1ccccc1)S(=O)(=O)c1ccc(Cl)nc1	10%	-3%	-17	13%
COc1ccc(C(=O)N(Cc2ccco2)Cc2cccs2)c(O)c1	7%	-14%	3	nt
COc1cc(OC)c(OC)cc1/C=N/Nc1ncnc2c1[nH]c1ccccc12	?	10µM*	-7	-19%
COc1ccc(-c2n(CC(=O)OC3CC(C)CCC3C(C)C)c3ccccc3[n+]2C)cc1 (configuration not stated)	19%	11µM*	17	30%
O=C(CSc1nc2ccccc2[nH]1)Nc1ccccc1F	nt	10%	-100*	29%
COc1cc(C2C(C#N)=C(N)N(Nc3ccccc3)C3=C2C(=O)CC(C)(C)C3)ccc1OCc1ccccc1 (configuration not stated)	4.1µM*	?	-14	2.9µM*
